Source: PubChem BioAssay (NCATS)
Records with an inconclusive call do not appear. Calls of active or inactive are those of the source. Calls follow the shape of the dose curve; as a rule, active = well fitted cell-killing curve with a large enough effect; inconclusive = small, poorly fitted or top-dose-only effect, or effect the other way; inactive = flat fitted curve, though single readings scatter.

Tests used:
Assay in all cases: Primary qHTS to identify gynecologic anti-cancer compounds using libraries of approved drugs and bioactive compounds (AID 1345084); also: nearly all actives have a fitted effect of over 55% in size
Conditions in all cases: Gynecologic cancer cell panel viability, ATPlite luminescence, 48 h; series mostly up to 57.5 µM
JEG-3 = tested on: JEG-3
Outline: (§1)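 48 h compound exposure at 37 C, 5% CO2; five-point qHTS. ATPlite luminescence readout of cell ATP.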

OV90 = tested on: OV90
Outline: as §1

PA-1 = tested on: PA-1
Outline: as §1

SKOV3 = tested on: SKOV3
Outline: as §1

Tov-21-G = tested on: Tov-21-G
Outline: as §1

Tov112D = tested on: Tov112D
Outline: as §1
% is scaled to controls: 0 for no effect and ±100 for the full control effect.

CC1OC(OCC2OC(OC3CCC4(C)C(CCC5(C)C4CC=C4C6CC(C)(C)CCC6(C(=O)OC6OC(CO)C(O)C(O)C6O)CCC45C)C3(C)CO)C(O)C(O)C2O)C(O)C(O)C1O (stereo not given)
inactive: activity change, negative = cytotoxicity (JEG-3) -1.04% [at 11.6 µM] | activity change, negative = cytotoxicity (OV90) -5.44% [at 11.6 µM] | activity change, negative = cytotoxicity (PA-1) -0.107% [at 11.6 µM] | activity change, negative = cytotoxicity (SKOV3) 24.6% [at 11.6 µM] | activity change, negative = cytotoxicity (Tov-21-G) 2.94% [at 11.6 µM] | activity change, negative = cytotoxicity (Tov112D) -1.29% [at 11.6 µM]

C[C@H](O)[C@H](O)/C=C/c1cccc(O)c1CO
inactive: Potency (JEG-3) | Potency (OV90) | Potency (PA-1) | Potency (SKOV3) | Potency (Tov-21-G) | Potency (Tov112D)

Cc1noc(=O)c2ccc(NC(=O)C(O)(CC(C)(C)c3cccc4c3OCC4)C(F)(F)F)cc12 (stereo not given)
inactive: Potency (JEG-3) | Potency (OV90) | Potency (PA-1) | Potency (SKOV3) | Potency (Tov-21-G) | Potency (Tov112D)

C/C(=C\CCC1(C)C2CCC(C2)C1(C)O)C(=O)O (stereo not given)
inactive: Potency (JEG-3) | Potency (OV90) | Potency (PA-1) | Potency (SKOV3) | Potency (Tov-21-G) | Potency (Tov112D)

CCOC(=O)CCN(C(=O)c1ccc2c(c1)nc(CNc1ccc(C(=N)N)cc1)n2C)c1ccccn1
inactive: Potency (JEG-3) | Potency (OV90) | Potency (PA-1) | Potency (SKOV3) | Potency (Tov-21-G) | Potency (Tov112D)

COC(=O)[C@@H](O)[C@H]1[C@@]2(C)CC3(O)[C@@H](C(=O)[C@H]2O)[C@]24O[C@]25CC(=O)O[C@@H](c2ccoc2)[C@]5(C)CCC4[C@]13C (stereo not given in full)
inactive: Potency (JEG-3) | Potency (OV90) | Potency (PA-1) | Potency (SKOV3) | Potency (Tov-21-G) | Potency (Tov112D)

COC(=O)c1ccc(OC(CO)C(O)c2ccc(O)c(OC)c2)c(OC)c1 (stereo not given)
inactive: Potency (JEG-3) | Potency (OV90) | Potency (PA-1) | Potency (SKOV3) | Potency (Tov-21-G) | Potency (Tov112D)

COC(=O)C12CCC(C)C(C)C1C1=CCC3C4(C)CCC(OC(C)=O)C(C)(C)C4CCC3(C)C1(C)CC2 (stereo not given)
inactive: Potency (JEG-3) | Potency (OV90) | Potency (PA-1) | Potency (SKOV3) | Potency (Tov-21-G) | Potency (Tov112D)

C=C1CC23CC1CCC2C12OC(=O)C(C)(CCC1O)C2C3C(=O)O (stereo not given)
inactive: Potency (JEG-3) | Potency (OV90) | Potency (PA-1) | Potency (SKOV3) | Potency (Tov-21-G) | Potency (Tov112D)

CCOCCn1nc(CC)c2nc(N3CCC(C(=O)O)CC3)nc(Nc3cc(C)ccn3)c21
inactive: Potency (JEG-3) | Potency (OV90) | Potency (PA-1) | Potency (SKOV3) | Potency (Tov-21-G) | Potency (Tov112D)

C[C@@H]1O[C@@H](O[C@H]2[C@@H]3C=CO[C@@H](O[C@@H]4O[C@H](CO)[C@@H](O)[C@H](O)[C@H]4O)[C@@H]3[C@@]3(CO)O[C@@H]23)[C@H](OC(=O)/C=C/c2ccc(O)c(O)c2)[C@H](O)[C@H]1O
inactive: Potency (JEG-3) | Potency (OV90) | Potency (PA-1) | Potency (SKOV3) | Potency (Tov-21-G) | Potency (Tov112D)

C/C1=C\CC[C@]2(C)O[C@@H]2[C@H](O)[C@H](C(C)C)[C@H](OC(=O)/C=C/c2ccccc2)C1
inactive: Potency (JEG-3) | Potency (OV90) | Potency (PA-1) | Potency (SKOV3) | Potency (Tov-21-G) | Potency (Tov112D)

O=S(=O)(NC1CCC(c2cc(F)ccc2F)(S(=O)(=O)c2ccc(Cl)cc2)CC1)C(F)(F)F (stereo not given)
inactive: Potency (JEG-3) | Potency (OV90) | Potency (PA-1) | Potency (SKOV3) | Potency (Tov-21-G) | Potency (Tov112D)

C=C[C@@H]1[C@H](O[C@@H]2O[C@H](CO)[C@@H](O)[C@H](O)[C@H]2O)OC=C(C(=O)O)[C@H]1CCOC(=O)/C=C/c1ccc(O)c(O)c1
inactive: Potency (JEG-3) | Potency (OV90) | Potency (PA-1) | Potency (SKOV3) | Potency (Tov-21-G) | Potency (Tov112D)

CC(O)/C=C/C1OC(=O)CC1Nc1ccc(C(=O)O)cc1 (stereo not given)
inactive: Potency (JEG-3) | Potency (OV90) | Potency (PA-1) | Potency (SKOV3) | Potency (Tov-21-G) | Potency (Tov112D)

CC(C)C(C(=O)N(C)C(C)C(N)=O)N(C)C(=O)C1CCCN1C(=O)/C=C/C=C/C(O)C(C)O (stereo not given)
inactive: Potency (JEG-3) | Potency (OV90) | Potency (PA-1) | Potency (SKOV3) | Potency (Tov-21-G) | Potency (Tov112D)

C=C1C(=O)O[C@@H]2C[C@H](C)[C@@]3(O)C=C(C(C)=O)[C@]4(CC3C[C@H]12)C(=O)O[C@H]1C[C@@H](C)C(CCC(C)=O)=CC[C@H]14 (stereo not given in full)
inactive: Potency (JEG-3) | Potency (OV90) | Potency (PA-1) | Potency (SKOV3) | Potency (Tov-21-G) | Potency (Tov112D)

O=C(Nc1ccc(S(=O)(=O)Nc2ccccc2Cl)c(Cl)c1)c1ccccn1
inactive: Potency (JEG-3) | Potency (OV90) | Potency (PA-1) | Potency (SKOV3) | Potency (Tov-21-G) | Potency (Tov112D)

COc1ccc(C(=O)C2CCN(CC(=O)N(Cc3nc4c(c(=O)[nH]3)COCC4)CC3CC3)CC2)cc1
inactive: Potency (JEG-3) | Potency (OV90) | Potency (PA-1) | Potency (SKOV3) | Potency (Tov-21-G) | Potency (Tov112D)

OC/C=C/C=C/[C@H]1Cc2cc(O)cc(O)c2O1
inactive: Potency (JEG-3) | Potency (OV90) | Potency (PA-1) | Potency (SKOV3) | Potency (Tov-21-G) | Potency (Tov112D)

COc1cc([C@H]2c3cc(O)c(OC)cc3C[C@@H](CO[C@@H]3O[C@H](CO)[C@@H](O)[C@H](O)[C@H]3O)[C@@H]2CO)ccc1O
inactive: Potency (JEG-3) | Potency (OV90) | Potency (PA-1) | Potency (SKOV3) | Potency (Tov-21-G) | Potency (Tov112D)

C=C1C(O)CC2C(C(=O)O)=COC(O[C@@H]3O[C@H](COC(=O)/C=C/c4ccc(O)cc4)[C@@H](O)[C@H](O)[C@H]3O)C12 (stereo not given in full)
inactive: Potency (JEG-3) | Potency (OV90) | Potency (PA-1) | Potency (SKOV3) | Potency (Tov-21-G) | Potency (Tov112D)

COC(=O)c1cc(OC)cc(OC)c1C(=O)c1c(OC)cc2c(c1O)C1CCCC(C)(O2)O1 (stereo not given)
inactive: Potency (JEG-3) | Potency (OV90) | Potency (PA-1) | Potency (SKOV3) | Potency (Tov-21-G) | Potency (Tov112D)

C=C(C(=O)O)C1CCC2(C)CCC(O)C(=C)C2C1 (stereo not given)
inactive: Potency (JEG-3) | Potency (OV90) | Potency (PA-1) | Potency (SKOV3) | Potency (Tov-21-G) | Potency (Tov112D)

CC(C)=CCC[C@](C)(O)[C@H]1CC[C@]2(C)[C@@H]1[C@H](O)CC1[C@@]3(C)CC[C@H](O)C(C)(C)[C@@H]3[C@@H](O[C@@H]3O[C@H](CO)[C@@H](O)[C@H](O)[C@H]3O[C@@H]3O[C@H](CO)[C@@H](O)[C@H](O)[C@H]3O)C[C@]12C (stereo not given in full)
inactive: Potency (JEG-3) | Potency (OV90) | Potency (PA-1) | Potency (SKOV3) | Potency (Tov-21-G) | Potency (Tov112D)

C=C1C(=O)OC2CC3(C)C(CC12)C(C)=CC(O)C3OC(C)=O (stereo not given)
inactive: Potency (JEG-3) | Potency (OV90) | Potency (PA-1) | Potency (SKOV3) | Potency (Tov-21-G) | Potency (Tov112D)

CC1=C(C)C(=O)OC(C(C)C2CCC3C4C5OC5C5(O)CC(OC6OC(CO)C(OC7OC(C)C(O)C(O)C7O)C(O)C6O)CC(O)C5(C)C4CCC23C)C1 (stereo not given)
inactive: Potency (JEG-3) | Potency (OV90) | Potency (PA-1) | Potency (SKOV3) | Potency (Tov-21-G) | Potency (Tov112D)

C[C@@H]1O[C@@H](O[C@H]2[C@H](O[C@H]3CC[C@@]4(C)C(CC[C@]5(C)C4C=C[C@]46OC[C@@]7(CCC(C)(C)C[C@H]74)[C@@H](O)C[C@]65C)[C@]3(C)CO)O[C@H](CO)[C@@H](O)[C@@H]2O[C@@H]2O[C@H](CO)[C@@H](O[C@@H]3O[C@@H](C)[C@H](O)[C@@H](O)[C@H]3O)[C@H](O)[C@H]2O)[C@H](O)[C@H](O)[C@H]1O (stereo not given in full)
inactive: activity change, negative = cytotoxicity (JEG-3) -0.552% [at 11.6 µM] | activity change, negative = cytotoxicity (OV90) -28.6% [at 11.6 µM] | activity change, negative = cytotoxicity (PA-1) -23.2% [at 11.6 µM] | activity change, negative = cytotoxicity (SKOV3) -29.1% [at 11.6 µM] | activity change, negative = cytotoxicity (Tov-21-G) -25.6% [at 11.6 µM] | activity change, negative = cytotoxicity (Tov112D) -4.43% [at 11.6 µM]

CC/C=C\CCO[C@@H]1O[C@H](CO[C@@H]2OC[C@H](O)[C@H](O)[C@H]2O)[C@@H](O)[C@H](O)[C@H]1O
inactive: Potency (JEG-3) | Potency (OV90) | Potency (PA-1) | Potency (SKOV3) | Potency (Tov-21-G) | Potency (Tov112D)

C=C1CC[C@H]2[C@@](C)(CCC(O)[C@@]2(C)CO)[C@@H]1CCC1=CCOC1=O (stereo not given in full)
inactive: Potency (JEG-3) | Potency (OV90) | Potency (PA-1) | Potency (SKOV3) | Potency (Tov-21-G) | Potency (Tov112D)

COc1cc(/C=C/C=O)cc(OC)c1O[C@@H]1O[C@H](CO)[C@@H](O)[C@H](O)[C@H]1O
inactive: Potency (JEG-3) | Potency (OV90) | Potency (PA-1) | Potency (SKOV3) | Potency (Tov-21-G) | Potency (Tov112D)

COc1cc(C)c(C(=O)Oc2cc(C)c(C(=O)Oc3cc(C)c(C(=O)NC(C)C(=O)O)c(O)c3)c(O[C@@H]3O[C@H](CO)[C@@H](O)[C@H](O)[C@H]3OC(C)=O)c2)c(OC)c1 (stereo not given in full)
inactive: Potency (JEG-3) | Potency (OV90) | Potency (PA-1) | Potency (SKOV3) | Potency (Tov-21-G) | Potency (Tov112D)

CC1CCC2(OC1)OC1CC3C4CCC5C[C@@H](O[C@@H]6O[C@H](CO[C@@H]7OC[C@@H](O)[C@H](O)[C@H]7O)[C@H](O)[C@H](O)[C@H]6O)CC[C@]5(C)C4CC[C@]3(C)C1C2C (stereo not given in full)
inactive: Potency (JEG-3) | Potency (OV90) | Potency (PA-1) | Potency (SKOV3) | Potency (Tov-21-G) | Potency (Tov112D)

Cn1c2ccc(F)cc2c2c(C(=O)N3CCCC3)cn(-c3ccccc3)c(=O)c21
inactive: Potency (JEG-3) | Potency (OV90) | Potency (PA-1) | Potency (SKOV3) | Potency (Tov-21-G) | Potency (Tov112D)

CC1OC(OC2C(C)OC(OC3C(OC(=O)C45CCC(C)(C)CC4C4=CCC6C7(C)CCC(OC8OC(C(=O)O)C(O)C(O)C8OC8OC(CO)C(O)C(OC9OC(C)C(O)C(O)C9O)C8O)C(C)(CO)C7CCC6(C)C4(C)CC5)OC(CO)C(O)C3O)C(O)C2O)C(O)C(O)C1O (stereo not given)
inactive: activity change, negative = cytotoxicity (JEG-3) 4.23% [at 6.55 µM] | activity change, negative = cytotoxicity (OV90) 11.5% [at 6.55 µM] | activity change, negative = cytotoxicity (PA-1) 0.842% [at 6.55 µM] | activity change, negative = cytotoxicity (SKOV3) 0% [at 6.55 µM] | activity change, negative = cytotoxicity (Tov-21-G) 2.91% [at 6.55 µM] | activity change, negative = cytotoxicity (Tov112D) 13.7% [at 6.55 µM]
